The record followed here is PubChem BioAssay AID1240 (Sanford-Burnham Center for Chemical Genomics, 2008).

Out of some 50,000 compounds screened, about 800 (1.6%) showed an effect of 50% or more. The sample holds strong results, similar compounds and a random draw of the others, so the mix is not that of the screen.

Sequence of Bcl-2-like protein 10 (Homo sapiens) (Q9HD36 whole entry, looked up): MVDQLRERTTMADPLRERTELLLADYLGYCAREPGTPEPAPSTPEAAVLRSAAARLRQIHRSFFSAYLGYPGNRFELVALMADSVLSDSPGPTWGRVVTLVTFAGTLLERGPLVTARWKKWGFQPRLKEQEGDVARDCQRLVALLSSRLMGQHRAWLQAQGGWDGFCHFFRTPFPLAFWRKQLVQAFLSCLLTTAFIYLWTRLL

The assay addresses Bcl-2-like protein 10 (Homo sapiens) (UniProt Q9HD36). Kind of assay: TR3 peptide-Bcl-B binding displacers, biochemical primary FP assay, phenotype converters (AID 1240).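 Further: 0% = Bcl-B with tracer peptide and DMSO and 100% = tracer peptide lacking Bcl-B.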 The following applies: GST-Bcl-B / FITC-TR3 peptide fluorescence polarization; stronger effect = higher value; compound at 3.75 mg/L.
Regarding `Cc1ccc2c(Cl)c(C(=O)NCC3CCCO3)sc2c1` (stereo not drawn), the displacement worked out at -20.5%.
Consider `CC(C)(C)c1ccc(C2/C(=C(\O)c3ccc(F)cc3)C(=O)C(=O)N2c2nncs2)cc1` (stereo not drawn), for which the displacement was 11.3%.
Turning to `Brc1ccc2c(c1)Nc1nc3nonc3nc1N2`, the displacement is 3.9%.
`COc1ccc(NC(=O)CCN2C(=O)/C(=C/c3ccc(F)cc3)SC2=S)cc1`: the displacement is 12.3%.
The result for `FC(F)(F)c1nc2ccccc2n1CC#CCn1c(C(F)(F)F)nc2ccccc21` reads -1.1%.
For `Cc1cccn2c(=O)c(/C=C3\SC(=S)N(C(C)c4ccccc4)C3=O)c(NCCCn3ccnc3)nc12` (stereo not drawn), the displacement is 8.8%.
For the molecule `O=C1NC(=O)N(c2ccccc2)C(=O)/C1=C\c1ccc(-c2ccccc2[N+](=O)[O-])o1`, the displacement turned out to be 2.7%.
`CC(=O)Nc1ccc(S(=O)(=O)/N=C2\C=CC(=O)c3ccccc32)cc1`: the displacement was 22.2%.
For `Cc1cc([N+](=O)[O-])ccc1-c1ccc(C(=O)Nc2ccc(-c3nc4ccccc4o3)c(O)c2)o1`, the displacement was 10.8%.
With `COC(=O)c1sccc1NC(=O)/C=C/c1ccc([N+](=O)[O-])cc1`, the displacement is 5.4%.
For the molecule `COc1ccccc1NC(=O)CSc1ncn[nH]1`, the displacement was found to be 2.5%.
Consider `O=S1(=O)CCC(NC(=S)N/N=C/c2cccc3ccccc23)C1` (stereo not drawn), for which the displacement stood at 5.1%.
The same measure for `Clc1ccc2nc(N/N=C/c3ccc4c(c3)OCO4)nc(-c3ccccc3)c2c1`: 83.7%; for `CCN1C(=O)/C(=C\c2ccc(Br)cc2)SC1=S`: 7.1%; for `CC1CCc2c(sc(NC(=O)/C=C/c3ccccc3)c2C(N)=O)C1` (stereo not drawn): 10.5%.
Regarding `Cc1ccccc1NC(=O)c1ccc(C)c(S(=O)(=O)NCc2ccccc2)c1`, the displacement was -9.5%.
The same measure for `O=C1C(=Cc2ccc(-c3ccccc3[N+](=O)[O-])o2)C(=O)c2ccccc21`: -3.3%; for `CCOc1ccc(N2C(=O)S/C(=C\c3ccc(C)o3)C2=O)cc1`: 108%; for `CCC(=O)Nc1cccc2c1C(=O)c1ccccc1C2=O`: 11.2%.
`N#Cc1c2c(c(N3CCN(c4ccccn4)CC3)n3c1nc1ccccc13)CCC2`: the displacement is 2.1%.
The same measure for `O=c1/c(=C\c2ccccc2OCc2cccc3ccccc23)sc2nc3ccccc3n12`: 104%; for `CCC1=NN2C(=N)/C(=C/c3ccc(-c4ccccc4C(=O)OC)o3)C(=O)N=C2S1`: 3.5%.
The same measure for `CCOC(=O)C1=C(C)N=c2s/c(=C\c3ccc(Br)o3)c(=O)n2C1c1ccc(F)cc1` (stereo not drawn): 11.2%; for `COc1ccccc1OCCOc1cccc(/C=C2/SC(=S)N(C)C2=O)c1`: 95.5%; for `COc1cc(/C=c2\sc3nc4ccccc4n3c2=O)cc(I)c1OCCOc1cccc(C)c1`: 10.9%.
In the case of `COc1ccc(OC)c(/C=C2/SC(NC(C)=O)=NC2=O)c1`, the displacement stood at 156%.
Take `O=C1C2=C(Nc3ccccc3SC2c2ccc3c(c2)OCO3)c2ccccc21` (stereo not drawn): the displacement was -16.3%.
The same measure for `O=C1NC(=Nc2ccc(Cl)cc2)SC1Cc1cccc([N+](=O)[O-])c1` (stereo not drawn): -4.7%; for `N#C/C(=C\c1ccc(-c2ccc(Cl)cc2)o1)C(=O)Nc1ccccc1O`: -1%; for `CCOc1cc(/C=C2/C(=O)ON=C2c2ccc(Cl)cc2)ccc1OC`: 118%.
`CCOC(=O)C1=C(C)N=c2s/c(=C\c3ccc(O)c(OC)c3)c(=O)n2C1c1ccc(N(C)C)cc1` (stereo not drawn): the displacement stood at -13.9%.
The result for `Cc1ccc(-n2nc3ccc(NC(=O)c4ccco4)cc3n2)cc1` reads 49.3%; that for `COC(=O)c1ccc(-n2c(C)cc(/C=C3\C(=O)NC(=O)N(c4ccc(OC)cc4)C3=O)c2C)cc1`, 115%; that for `O=C(Nc1cccc([N+](=O)[O-])c1)c1ccc(-c2ccc(Cl)cc2)o1`, 9%.
Regarding `O=C(Nc1ccccc1[N+](=O)[O-])c1c(-c2cnc3ccccc3c2C(=O)Nc2ccccc2[N+](=O)[O-])cnc2ccccc12`, the displacement amounted to -1.5%.
As for `O=C1OC(c2ccccc2F)=N/C1=C\c1ccc2c(c1)OCO2`, the displacement came out at 80%.
Take `Cc1ccc(N(CC(=O)NCCc2ccccc2)S(C)(=O)=O)cc1Cl`: the displacement was found to be 19.2%.
With `O=C(/C=C\Nc1ccc([N+](=O)[O-])cc1Br)c1ccc2c(c1)OCO2`, the displacement turned out to be 3%.
Turning to `COc1ccc(/C=C2/SC(=O)NC2=O)c(OC)c1`, the displacement was 4.9%.
Take `Cc1sc2nc(SCC(=O)NCCO)n(-c3ccccc3)c(=O)c2c1C`: the displacement was found to be 1.9%.
The result for `CCCC(=O)Nc1ccc2nn(-c3ccc(F)cc3)nc2c1` reads 0.6%.
The result for `COC(=O)C1=C(C)N(c2ccccc2)/C(=C\c2ccc(OCC(=O)Nc3ccccc3OC)cc2)C1=O` reads 55.5%; that for `Cc1ccc(S(=O)(=O)N/N=C/c2ccc(-c3ccc([N+](=O)[O-])cc3Br)o2)cc1`, 2.5%; that for `O=C1/C(=C/c2ccccc2[N+](=O)[O-])SC(=S)N1Cc1ccco1`, 16.5%.
Consider `Cc1ccc(N2C(=O)c3ccc(C(=O)O)cc3C2=O)c(C)c1`, for which the displacement was 1.6%.
The same measure for `O=C(NNC(=O)c1ccc2c(c1)OCO2)NC1CCCCC1`: 10.1%; for `Cc1ccccc1NC(=O)c1ccc2ccccc2n1`: -3.8%.
Regarding `O=C1NN(c2ccccc2)C(=O)/C1=C/c1ccc(-c2ccc(F)cc2)o1`, the displacement was 8.1%.
The result for `CCOC(=O)c1ccc(N/C=C/C(=O)c2cccs2)cc1` reads 14.1%.
As for `COc1ccc(OC)c(/C=C2/SC(=O)N(CNc3ccc(Br)cc3C)C2=O)c1`, the displacement was found to be 90.9%.
With `CCc1ccccc1NC1=C(Cl)C(=O)N(c2ccc(C)cc2C)C1=O`, the displacement was determined as 16.8%.
Take `O=C(Nc1ccc(I)cc1)/C(=C\c1cccc([N+](=O)[O-])c1)NC(=O)c1cccs1`: the displacement is -0.6%.
For the molecule `O=C(Nc1ccc(Cl)c(Cl)c1)c1cc2ccccc2o1`, the displacement worked out at 2.9%.
In the case of `CC(=O)NC1=NC(=O)/C(=C\c2cccs2)S1`, the displacement amounted to 109%.
As for `COC(=O)c1ccccc1-c1ccc(/C=C2/SC(=S)N(CC(=O)O)C2=O)o1`, the displacement is 5.3%.
The result for `CCCCOc1ccc(C=O)cc1OCC` reads -7.3%.
In the case of `O=C(NN1C(=O)/C(=C/c2ccc(O)cc2)SC1=S)c1ccccc1Br`, the displacement was -72.2%.
As for `Cc1oc2ccc(OCc3ccccc3Cl)cc2c1C(=O)O`, the displacement is 5.8%.
As for `Cc1no[n+]([O-])c1COc1cccc(/C=C2\SC(=S)NC2=O)c1`, the displacement amounted to -27.6%.
Turning to `CCOC(=O)C1=C(C)N=c2s/c(=C\c3ccccc3OC)c(=O)n2C1c1ccc(C)cc1` (stereo not drawn), the displacement is -2.8%.
Turning to `Cc1ccc(C(=O)O)cc1N1C(=O)c2ccc(C(=O)O)cc2C1=O`, the displacement was 6.5%.
For the molecule `COc1ccc(N2C(=O)NC(=O)/C(=C/c3ccc(I)o3)C2=O)cc1`, the displacement was determined as 3.6%.
`Cc1ccc(OCC(=O)NN)c(Br)c1`: the displacement turned out to be -6.5%.
As for `COc1ccc(CNC(=O)c2c(-c3c(Cl)cccc3Cl)noc2C)cc1`, the displacement worked out at 0.9%.
Turning to `COc1ccc(N(CC(=O)NC2CCCCC2)S(=O)(=O)c2ccccc2)cc1Cl`, the displacement is 7.2%.
For the molecule `CC(=O)Nc1sc2c(c1C(N)=O)CCC(C)C2` (stereo not drawn), the displacement came to 10.6%.
With `O=C(Nc1ccc2nc3c4ccccc4c4ccccc4c3nc2c1)N1CCOCC1`, the displacement amounted to 77.1%.
Consider `Cc1cccc(N2C(=O)/C(=C/c3ccco3)SC2=S)c1C`, for which the displacement is 1.9%.
The same measure for `Cc1ccc(C(=O)NC(NC(=S)Nc2ccccc2Cl)C(Cl)(Cl)Cl)cc1` (stereo not drawn): -10.7%; for `CCOc1ccc(N2C(=O)S/C(=C\c3ccco3)C2=O)cc1`: 92.2%.
The result for `CCOC(=O)c1c(NC(=O)COc2ccccc2C)sc(C(=O)Nc2ccccc2F)c1C` reads -0.6%; that for `CCC1=NN2C(=N)/C(=C/c3ccc(-c4ccc([N+](=O)[O-])cc4Br)o3)C(=O)N=C2S1`, 4%; that for `COc1ccccc1NC(=O)c1cccc2c(Br)cccc12`, -5.4%.
Consider `CCN(CC)c1ccc(/C=C2/C(=O)NN(c3cccc(Cl)c3)C2=O)c(O)c1`, for which the displacement was determined as 1.9%.
On to `CCCOc1ccc(N2C(=O)CC(NCc3cccnc3)C2=O)cc1` (stereo not drawn), for which the displacement amounted to 1.7%.
For `C=CCN1C(=O)/C(=C\c2ccc(-c3ccc(Cl)c(Cl)c3)o2)SC1=S`, the displacement stood at 50.1%.
With `O=c1cc(C(F)(F)C(F)(F)F)c2cc3c4c(c2o1)CCCN4CCC3`, the displacement is 66.7%.
Take `Cc1cc(C)nc(NS(=O)(=O)c2ccc(NC(=O)CSc3ncn[nH]3)cc2)n1`: the displacement amounted to 5.3%.
As to `CCC1=NN2C(=N)/C(=C/c3ccc(-c4ccccc4[N+](=O)[O-])o3)C(=O)N=C2S1`, the displacement is 1.5%.
`Cc1no[n+]([O-])c1COc1ccc(/C=C2\NC(=S)NC2=O)cc1`: the displacement is -73.2%.
Consider `CN1CCN(C(=O)C(=O)Nc2cccc3ccccc23)CC1`, for which the displacement was determined as -2.6%.
For the molecule `CCN1C(=O)/C(=C\c2cccc(OCCOc3cccc(OC)c3)c2)SC1=S`, the displacement was 3.4%.
Turning to `C=CCC(C)(CC=C)NC(=O)c1ccccc1[N+](=O)[O-]`, the displacement worked out at -6.9%.
The result for `COc1ccc(-c2ccc(/C=C3/C(=O)NC(=O)N(c4ccccc4)C3=O)o2)c([N+](=O)[O-])c1` reads 78.3%; that for `Cc1cccc(OCCn2c(N)nc3ccccc32)c1`, -10.3%; that for `COc1ccc(CC(=O)N2CCN(c3cccc(Cl)c3)CC2)cc1OC`, 2%.
For the molecule `Cc1cc(-c2ccccc2)sc1/C(O)=C/c1nc2ccccc2[nH]c1=O`, the displacement was 112%.
The result for `COC(=O)C1=C(C)N(c2cccc(C)c2)C(=O)/C1=C\c1ccc(C(=O)O)cc1` reads 6.9%.
As for `Cc1[nH]c2ccc(Br)cc2c1CC(=O)N/N=C/c1ccc(Cl)c(Cl)c1`, the displacement is 5.1%.
`COc1ccc(NC(=O)c2ccccc2NC(=O)c2ccc(C)cc2)cc1`: the displacement stood at -10.2%.
For the molecule `O=C(Nc1ccc(NC(=O)c2ccc(-c3ccc(Cl)cc3Cl)o2)cc1)c1ccccc1`, the displacement worked out at 83.5%.
For the molecule `O=C(Nc1cc(Cl)cc(Cl)c1)c1ccc(-c2ccc([N+](=O)[O-])cc2)o1`, the displacement is 5.1%.
For the molecule `O=C(N(c1cccc(C(F)(F)F)c1)C1C=CS(=O)(=O)C1)C(F)(F)F` (stereo not drawn), the displacement was 14.6%.
For the molecule `O=C(Nc1nc(-c2ccc([N+](=O)[O-])cc2)cs1)c1ccccc1F`, the displacement is 113%.
The result for `Cc1ccccc1NC(=O)c1cc(-c2ccccc2)nc2c(Cl)cccc12` reads -13.6%; that for `Cc1cccc(N2C(=O)S/C(=C/c3ccc(N(C)C)cc3)C2=O)c1`, 95.7%; that for `CCOC(=O)c1c(-c2ccccc2)oc2ccc(OC(=O)c3ccco3)cc12`, 99.8%.
Turning to `O=C(Nc1ccccc1I)C1CC(=O)N(c2ccc(Br)cc2)C1` (stereo not drawn), the displacement turned out to be -26%.
Consider `O=C(Nc1ccc(I)cc1Cl)c1cccc(Cl)c1Cl`, for which the displacement stood at 11.2%.
`COc1ccccc1N=Cc1c(O)c(C(=O)Nc2ccccc2)cc2ccccc12`: the displacement was found to be 105%.
In the case of `COc1ccc(C2=NN(c3ccccc3)C(c3ccccc3F)C2)cc1` (stereo not drawn), the displacement stood at 53.9%.
As to `Cn1cc(C=C2C(=O)NC(=S)NC2=O)c2ccccc21`, the displacement was determined as 8.8%.
The result for `Cc1cccc(NC(=O)c2cc3c(ccc4ccccc43)oc2=O)n1` reads -7%.
